According to PubChem BioAssay (EPA / NIEHS):
Several values for one entry are separate records, joined by “and”; a condition that tells them apart may be missing. Identical values can stand only once. Records with an inconclusive call do not appear. More than one record can exist for a structure, and the calls need not agree. Activity calls are given as the source filed them. How the source made its calls, unless noted: active means hit-call score of the fitted dose curve at least 0.9, where 1 is the maximum; inactive means score below 0.9.

Columns and labels:
[1] = CCTE_Shafer_MEA_dev_LDH: CCTE's Lactate Dehydrogenase Assay for Cytotoxicity in the Neural Network Formation Assay, Shafer Lab (AID 2284068; active means hit-call score of the fitted dose curve at least 0.9, where 1 is the maximum;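 further: exposure for twelve days from plating with re-dosing on DIV 5 and 9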)
In short: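 Developing rat cortical networks on MEA plates are exposed to compound for 12 days from plating. LDH activity is measured spectrophotometrically, with DMSO as baseline.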

[2] = CCTE_Shafer_MEA_acute_AB: CCTE's Alamar Blue Assay for Cytotoxicity in the Neural Acute Assay, Shafer Lab (AID 2284069; active means hit-call score of the fitted dose curve at least 0.9, where 1 is the maximum;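 further: active compounds lower the viability signal compared with DMSO wells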)
In short: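 Cytotoxicity endpoint for acute MEA exposures of primary rat cortical neurons on day 13 or 15. Resazurin reduction is read fluorescently at 544/590 nm, with DMSO as the negative-control baseline.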

[3] = UKN5_HCS_SBAD2_neurite_outgrowth: University of Konstanz (UKN) Leist Lab Neurite Outgrowth Assay in human iPSC-derived immature Dorsal Root Ganglia Neurons (UKN5) (AID 2284070); conditions: actives raise or lower the signal
In short: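 Thaw, seed on Matrigel (100.000 cells/cm2), dose 1 h later; at 23 h live-stain with H-33342 and calcein-AM for 60 min; image at 24 h. Neurite area fitted bidirectionally vs DMSO.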

[4] = CCTE_Shafer_MEA_dev_AB: CCTE's Alamar Blue Assay for Cytotoxicity in the Neural Network Formation Assay, Shafer Lab (AID 2284083; active means hit-call score of the fitted dose curve at least 0.9, where 1 is the maximum;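 further: resazurin reduction fluorescence as viability of cultured neurons; twelve days of exposure from plating with re-dosing on DIV 5 and 9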)
In short: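 Cytotoxicity companion to the developmental MEA: primary rat cortical neurons, 12-day exposure starting day 0, compound refreshed DIV 5 and 9; resazurin fluorescence, fitted against DMSO vehicle.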

[5] = CCTE_Shafer_MEA_acute_LDH: CCTE's Lactate Dehydrogenase Assay for Cytotoxicity in the Neural Acute Assay, Shafer Lab (AID 2284086; active means hit-call score of the fitted dose curve at least 0.9, where 1 is the maximum;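 further: active means LDH release rises above DMSO vehicle level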)
In short: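 Medium collected from MEA wells of primary rat cortical cultures (DIV 13 or 15) immediately after 40 min chemical exposure is assayed spectrophotometrically for lactate dehydrogenase activity. Endpoint fitted in positive direction versus DMSO.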

[6] = CCTE_Shafer_MEA_dev_mutual_information_norm: CCTE's Neural Network Formation Assay for Mutual Information Normalization, Shafer Lab (AID 2284091);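 on AC50: mutual information between electrodes summarised as area under curve across four recording days; potency is for a decrease in mutual information relative to DMSO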
In short: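 Neurons from rat cortex were seeded at 1.5 x 10^5 cells/well onto PEI-coated MEAs in a laminin drop, then exposed to compound from day 0 for twelve days. Network recordings on four days gave mutual information, summarised by AUC relative to DMSO.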

[7] = CCTE_Shafer_MEA_dev_correlation_coefficient_mean: CCTE's Neural Network Formation Assay for Mean Correlation Coefficient, Shafer Lab (AID 2284093);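 on AC50: well mean pairwise spike train correlation integrated as AUC over recording days 5 to 12; potency fitted for loss of correlation relative to DMSO vehicle wells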
In short: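 Extracellular firing from rat cortical networks on 48-well MEAs, DMSO-referenced, negative fitting direction. Compound present from plating to DIV12; mean pairwise correlation per well integrated over DIV5–12 recordings by trapezoidal AUC.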

[8] = IUF_NPC1b_proliferation_BrdU_72hr: Leibniz Research Institute for Environmental Medicine (IUF) 72-hour Neural Progenitor Cell Bromodeoxyuridine (BrdU) Proliferation Assay (NPC1b) (AID 2284207)
In short: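 Luminescent BrdU ELISA measured DNA synthesis during the last 16 h of a 72 h exposure of primary human neural progenitor spheres grown with EGF and FGF. Signal was fitted relative to DMSO controls.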

[9] = UKN2_HCS_IMR90_neural_migration: University of Konstanz (UKN) Leist Lab Neural Crest Cell Migration Assay in human induced IMR90 Pluripotent Stem Cells (UKN2) (AID 2284204); conditions: actives raise or lower the signal
In short: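 Stopper-exclusion migration (cMINC), human iPSC-derived neural crest cells; N2-S + EGF/FGF; compound added 24 h post-stopper removal, 24 h exposure. Readout: calcein-AM/Hoechst 30 min, HCS fluorescence imaging; bidirectional fitting, DMSO baseline.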

[10] = UKN4_HCS_LUHMES_neurite_outgrowth: University of Konstanz (UKN) Leist Lab Neurite Outgrowth Assay in human LUHMES cells (UKN4) (AID 2284206); conditions: actives raise or lower the signal
In short: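 Human LUHMES cells were differentiated for two days, replated and treated with chemicals for 24 h. Neurite outgrowth was quantified as calcein-stained neurite area by HCS imaging, fitted bidirectionally relative to DMSO.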

Measured: AC50

CSC1=N[C@@](C)(c2ccccc2)C(=O)N1Nc1ccccc1
active: [1] 15 µM
not listed: [9] | [10]
inactive: all other assays above

CCOP(=S)(OCC)Oc1ccc([N+](=O)[O-])cc1
inactive: [1] | [4] | [6] | [7]

CCOC(=O)CC(SP(=O)(OC)OC)C(=O)OCC (stereo unspecified)
not listed: [4] | [5]
inactive: all other assays above

CON=C(C(=O)OC)c1ccccc1CON=C(C)c1cccc(C(F)(F)F)c1
inactive: [2] | [5] | [8]
active: [1] 326 nM and 299 nM | [4] 1.26 µM and 437 nM | [6] 671 nM and 812 nM | [7] 941 nM and 501 nM | [9] 15.2 µM

C[Si](Cn1cncn1)(c1ccc(F)cc1)c1ccc(F)cc1
active: [1] 22.5 µM | [6] 1.61 µM
inactive: [2] | [4] | [5] | [7]

CCOP(=O)(NC(C)C)Oc1ccc(SC)c(C)c1 (stereo unspecified)
inactive: [1] | [2] | [4] | [5] | [6] | [7] | [9]
active: [1] 51 µM | [6] 36.3 µM | [7] 90.9 µM | [8] 27.9 µM

CC(C)[C@H](C(=O)O[C@H](C#N)c1cccc(Oc2ccccc2)c1)c1ccc(Cl)cc1
inactive: [1]
active: [4] 0.0209 µM | [6] 0.189 µM | [7] 0.564 µM

CC1=NNC(=O)N(/N=C/c2cccnc2)C1
not listed: [3] | [9] | [10]
inactive: all other assays above

COP(=O)(OC)C(O)C(Cl)(Cl)Cl (stereo unspecified)
inactive: [2] | [3] | [8]
active: [1] 3.52 µM and 1.47 µM | [4] 50 µM and 1.05 µM | [6] 18.4 µM and 3.54 µM | [7] 31.7 µM and 15 µM

CC(C)=CC1C(C(=O)OCN2C(=O)C3=C(CCCC3)C2=O)C1(C)C (stereo unspecified)
inactive: [4] | [5] | [6] | [7]
active: [1] 10 µM

CCOP(=S)(Oc1cnc(C(C)(C)C)nc1)OC(C)C (stereo unspecified)
inactive: [2] | [5] | [9]
active: [1] 77.4 µM and 20.6 µM | [4] 80.1 µM and 25.9 µM | [6] 80.9 µM and 13.4 µM | [7] 79.7 µM and 17.4 µM | [8] 12.8 µM

O=[N+]([O-])c1cc(C(F)(F)F)c(Cl)c([N+](=O)[O-])c1Nc1ncc(C(F)(F)F)cc1Cl
inactive: [2] | [5] | [8]
active: [1] 0.871 µM | [4] 1.01 µM | [6] 0.328 µM | [7] 0.65 µM | [9] 0.638 µM

CCOP(=S)(OCC)SCCSCC
inactive: [1] | [4] | [5] | [6] | [7] | [8]

CCCCSP(=O)(SCCCC)SCCCC
inactive: [9]
active: [1] 27.3 µM and 49.9 µM | [4] 50 µM and 63.1 µM | [6] 29.3 µM and 18.4 µM | [7] 29.6 µM and 35 µM | [8] 87.2 µM

CCOP(=S)(OCC)Oc1cc(C)nc(C(C)C)n1
inactive: [4] | [6] | [7] | [8]
active: [1] 50 µM | [4] 50 µM | [6] 50 µM | [7] 50 µM

CC[C@H](C)[C@H]1O[C@]2(C=C[C@@H]1C)C[C@@H]1C[C@@H](C/C=C(\C)[C@@H](O[C@H]3C[C@H](OC)[C@@H](O[C@H]4C[C@H](OC)[C@@H](NC)[C@H](C)O4)[C@H](C)O3)[C@@H](C)/C=C/C=C3\CO[C@@H]4[C@H](O)C(C)=C[C@@H](C(=O)O1)[C@]34O)O2
inactive: [2] | [5]
active: [1] 145 nM and 0.883 nM | [2] 20 µM | [3] 1.12 µM | [4] 0.656 µM | [6] 0.981 nM and 1.87 nM | [7] 318 nM and 15.9 nM | [9] 4.54 µM and 1.96 µM | [10] 1.79 µM | [8] 25 µM and 1.71 µM

COP(=O)(NC(C)=O)SC (stereo unspecified)
inactive: [1] | [2] | [5] | [6] | [7] | [8]
active: [5] 0.00708 µM | [6] 15 µM

CC(C)N(C(=O)SCC(Cl)=C(Cl)Cl)C(C)C
inactive: [2] | [5] | [8]
active: [1] 10.7 µM | [4] 21.8 µM | [6] 15 µM | [7] 15 µM | [10] 15.9 µM

CCOP(=S)(OCC)Oc1ccc2c(C)c(Cl)c(=O)oc2c1
active: [1] 76.4 µM | [4] 78.4 µM | [6] 21.9 µM | [7] 41.6 µM
inactive: [2] | [5]

C=C(C)[C@H]1Cc2c(ccc3c2O[C@@H]2COc4cc(OC)c(OC)cc4[C@@H]2C3=O)O1
inactive: [2] | [5] | [8]
active: [1] 16.4 nM and 15.4 nM | [4] 38.4 nM and 57.1 nM | [6] 0.00709 µM | [7] 14.5 nM and 16.1 nM | [8] 0.0427 µM

CN(C)[C@@H]1C(=O)C(C(N)=O)=C(O)[C@@]2(O)C(=O)C3=C(O)c4c(O)cccc4[C@@](C)(O)[C@H]3[C@H](O)[C@@H]12
active: [1] 77.7 µM | [4] 50 µM | [7] 88.2 µM | [9] 116 µM | [8] 12.1 µM
inactive: [2] | [5] | [6]

CCCSP(=O)(OCC)Oc1ccc(Br)cc1Cl (stereo unspecified)
inactive: [4] | [6] | [7]
active: [1] 1.79 µM

COc1cc(OC)nc(Sc2cccc(Cl)c2C(=O)O)n1
inactive: [2] | [5]

CN1COCN(Cc2cnc(Cl)s2)C1=N[N+](=O)[O-]
inactive: [1] | [5] | [6] | [7] | [8]

FC(F)C(F)(F)OCC(Cn1cncn1)c1ccc(Cl)cc1Cl (stereo unspecified)
inactive: [2]

Nc1c(Cl)cc([N+](=O)[O-])cc1Cl
inactive: [2]
active: [5] 0.0105 µM

O=C(O)c1cc(Oc2ccc(C(F)(F)F)cc2Cl)ccc1[N+](=O)[O-]
inactive: [5]

CCOP(=O)(OCC)Oc1cc(C)nc(C(C)C)n1
inactive: [1] | [4] | [6] | [7] | [9] | [8]

N#CSCSC#N
inactive: [2] | [5]

CC(Oc1cccc(Cl)c1)C(=O)O (stereo unspecified)
inactive: [1] | [6] | [7]

CCc1cnc(C2=NC(C)(C(C)C)C(=O)N2)c(C(=O)O)c1 (stereo unspecified)
inactive: [2]

CC(COc1ccc(Oc2ccccc2)cc1)Oc1ccccn1 (stereo unspecified)
inactive: [2]

C[N+]1(C)CCCCC1
inactive: [2] | [4] | [5] | [6] | [7] | [8]

CNC(=O)ON=C(SC)C(=O)N(C)C
inactive: [5]

C#CCC1=C(C)C(OC(=O)C2C(C=C(C)C)C2(C)C)CC1=O (stereo unspecified)
inactive: [4] | [5]
active: [6] 0.303 µM | [7] 3 µM

CCOP(=O)(SC(C)CC)N1CCSC1=O (stereo unspecified)
inactive: [6] | [7]
active: [1] 50 µM

CN(C)NC(=O)CCC(=O)O
inactive: [2]

CCCSP(=O)(OCC)SCCC
inactive: [9] | [8]
active: [1] 15.7 µM and 15.4 µM | [4] 20.6 µM and 18.7 µM | [6] 9.23 µM and 14.7 µM | [7] 15.8 µM and 20.4 µM

COP(=O)(OC)OC(Br)C(Cl)(Cl)Br (stereo unspecified)
active: [1] 6.64 µM and 17.1 µM | [4] 7.73 µM and 16.4 µM | [6] 4.85 µM and 13 µM | [7] 8.49 µM and 16 µM | [9] 25.4 µM | [8] 50.1 µM

CCOP(=S)(OCC)OC(Cl)C(Cl)(Cl)Cl (stereo unspecified)
active: [1] 31 µM and 21.4 µM | [4] 30.7 µM and 17.8 µM | [6] 15.9 µM and 18 µM | [7] 21.2 µM and 17.8 µM | [8] 1.35 µM
inactive: [9]

S=C1NCCN1
inactive: [1] | [4] | [6] | [7] | [8]

CCCOCC(=Nc1ccc(Cl)cc1C(F)(F)F)n1ccnc1
inactive: [2] | [5]

CC(=NC#N)N(C)Cc1ccc(Cl)nc1
active: [8] 0.385 µM
not listed: [1] | [5]
inactive: all other assays above

Cc1ccn2nc(S(=O)(=O)Nc3c(F)cccc3F)nc2n1
inactive: [2] | [5]
